Data from PubChem BioAssay AID2057 (The Scripps Research Institute Molecular Screening Center, 2009).
The campaign covered roughly 320,000 compounds. About 2,100 (0.66%) were called active. The list comes from a sample in which actives are over-represented; it also holds similar structures and randomly drawn compounds. A number with no mark means an inactive call.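 The calls were made as follows: active = inhibition above the mean inhibition of all tested compounds plus 3 SD, set per campaign (cut at about 40% in these data); inactive = the rest.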

Molecular target: Induced myeloid leukemia cell differentiation protein Mcl-1 (Homo sapiens) (UniProt Q07820)
Sequence (Q07820 whole entry, looked up): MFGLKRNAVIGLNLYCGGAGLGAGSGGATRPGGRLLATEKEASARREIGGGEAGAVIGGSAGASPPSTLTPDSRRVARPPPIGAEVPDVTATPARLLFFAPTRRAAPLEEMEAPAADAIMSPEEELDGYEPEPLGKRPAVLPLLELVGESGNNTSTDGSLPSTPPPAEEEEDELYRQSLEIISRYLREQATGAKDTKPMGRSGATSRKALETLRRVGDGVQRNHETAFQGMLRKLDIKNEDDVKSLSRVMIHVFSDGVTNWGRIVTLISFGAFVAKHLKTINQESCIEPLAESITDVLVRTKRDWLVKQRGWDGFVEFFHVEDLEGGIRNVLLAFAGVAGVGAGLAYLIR
Test: MCL1-BIM peptide interaction disruptors – biochemical, fluorescence polarization, primary screen (AID 2057);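 also: 0% = DMSO wells and 100% = unlabeled Bim-BH3 peptide control; higher means more loss of mP so more displacement of Bim peptide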
Conditions: GST-MCL1 / FITC-Bim-BH3 fluorescence polarization; at 10.9 µM; active compounds read high

First: CSc1ccccc1NC(=O)c1cnc2sc(C)cn2c1=O
Second: COC(=O)c1ccccc1NC(=O)CSc1nc2c(c(=O)[nH]1)CCC2
The inhibition of the first is higher: 3.46% for the first, 0.89% for the second.

Compared with `O=C(OCC(=O)N1CCOCC1)c1ccc2ccccc2c1`, `CSc1ccccc1C(=O)OCC(=O)N1CCN(C(C)=O)CC1` is higher in inhibition: -1.12% for the first, 1.83% for the second.

Compared with `O=c1c2ccccc2oc2nc(C3CCCCC3)n(Cc3ccco3)c(=O)c12`, `CCCc1nc2c(c(=O)c3ccccc3n2C)c(=O)n1C1CCCCCC1` is lower in inhibition: 2.28% for the first, -7.58% for the second.

Compared with `O=C(O)c1ccc(S(=O)(=O)N2CCOCC2)o1`, `O=C(NCCc1ccccc1)C1CCN(S(=O)(=O)c2ccc(Br)s2)CC1` is higher in inhibition: -0.62% for the first, -0.6% for the second.

First: COC(=O)N/N=C/c1c[n+]([O-])c2ccccc2[n+]1[O-]
Second: Cc1ccc(C(=O)NC(=S)Nc2ccccc2C)cc1
The inhibition of the first is higher: 5.75% for the first, 4.14% for the second.

Going from `Cc1cc(/C=C2\SC(=Nc3ccc(N4CCOCC4)cc3)N(C)C2=O)c(C)n1-c1cccnc1` to `Cc1cc(/C=C2\SC(=O)N(C)C2=O)c(C)n1-c1cccc(C(=O)O)c1`, the inhibition rises from -2.16% to 10.5%.

Going from `COc1ccc(N(CC(=O)NC2CCCCC2)S(=O)(=O)c2c(C)[nH]c(=O)[nH]c2=O)cc1` to `COc1ccc(C2C3=C(CCCC3=O)N(CC(=O)O)C3=C2C(=O)CCC3)cc1`, the inhibition rises from 5.18% to 8.95%.

Compared with `CC1CCCN(C(=O)c2cc(-c3ccco3)nc3ccccc23)C1` (stereo not given), `COc1ccc(NC(=O)CN(C)C(=O)c2cc(-c3ccc(C)o3)nc3ccccc23)cc1` is lower in inhibition: 7.17% for the first, 4.98% for the second.

Going from `CN(C(=O)COC(=O)c1nc(Cl)ccc1Cl)C1CCS(=O)(=O)C1` (stereo not given) to `CC(=O)N1CCC(C(=O)OCc2ccc(Cl)cc2)(c2ccccc2)CC1`, the inhibition rises from -0.55% to 7.68%.

Compared with `COc1ccc(-c2cc(C(=O)N(C)Cc3ccccc3)c3ccccc3n2)cc1`, `Cc1cc(C)n2nc(C(=O)N(C)C(c3ccccc3)c3ccccc3)nc2n1` is lower in inhibition: -5.9% for the first, -7.96% for the second.

Going from `COc1ccccc1C(=O)N/C(=C/c1ccco1)C(=O)Nc1ccc(C(=O)O)cc1` to `COc1ccccc1N1CCN(S(=O)(=O)CCNC(=O)c2ccc(OC(C)C)cc2)CC1`, the inhibition falls from 12.1% to -5.21%.

Going from `CCCCC(NS(=O)(=O)c1ccc(C)cc1)C(=O)Oc1ccc2c3c(c(=O)oc2c1)CCC3` (stereo not given) to `CCOc1ccc(C2C3=C(CCCC3=O)N(CC(=O)O)C3=C2C(=O)CCC3)cc1`, the inhibition rises from 1.03% to 17.6%.

First: C#CCOCCOCCOCCNc1nc(N2CCN(C(=O)CCCCCCCCCCNC(=O)[C@H](CCCCN)n3cc(C)nn3)CC2)nc(N2CCN(C(=O)CCCCCCCCCCNC(=O)[C@H](CO)n3cc(CCCSC)nn3)CC2)n1
Second: Cc1cc(-c2nnc(SCC(=O)Nc3ccc(S(N)(=O)=O)cc3)n2N)n[nH]1
The inhibition of the first is higher: 14.4% for the first, -7.81% for the second.

First: O=C(OCc1cc(Cl)ccc1OC(F)F)c1cccnc1
Second: COc1ccc2ccccc2c1CNCc1ccccn1
The inhibition of the first is lower: -0.26% for the first, 4.21% for the second.

Compared with `CS(=O)(=O)Nc1ccccc1N=C(c1ccccc1)c1ccccc1`, `Cc1cc(C)c[n+](-c2nc3ccccc3nc2[N-]S(=O)(=O)c2cccs2)c1` is higher in inhibition: -1.05% for the first, 3.38% for the second.

First: COC(=O)/C=C\C(=O)Nc1cccc([N+](=O)[O-])c1
Second: COC(=O)c1sccc1NC(=S)Nc1ccc(C)cc1
The inhibition of the first is lower: 2.27% for the first, 13.5% for the second.

`Cn1c2ccccc2c(=O)c2c(=O)n(Cc3ccco3)c(COc3ccccc3)nc21` was tested, and the inhibition was 60.6% (active).
In the case of `CN1C(=O)/C(=C/c2ccco2)SC1=Nc1cccc(C(=O)O)c1`, the inhibition is reported as 44.5% (active).
For `CN(CCOc1ccccc1)C(=O)c1cc(-c2ccco2)nc2ccccc12`, the inhibition was 46% (active).
In the case of `CN(C(=O)COC(=O)c1cc(-c2ccco2)nc2ccccc12)C1CCS(=O)(=O)C1` (stereo not given), the inhibition is reported as 105% (active).
With `CN1c2ccc(C=O)c3c(C=O)ccc(c23)N(C)C1(C)C` the inhibition was 167% (active).
For `COC(=O)c1sc(NC(=S)NC(=O)c2ccc(C)cc2)nc1C`, the inhibition was 98.3% (active).
In the case of `CCCN1C2=C(C(=O)CCC2)C(c2ccc(O)c(Br)c2)C2=C1CCCC2=O`, the inhibition is reported as 43.5% (active).
With `O=S(=O)([N-]c1nc2ccccc2nc1-[n+]1ccc(Cc2ccccc2)cc1)c1ccc(Br)s1` the inhibition was 87.1% (active).
